Compounds without any hit were thinned out: in the full panel of roughly 83,000, 20% have a hit.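 Growth was measured after 48 h exposure to one concentration of compound in 96-well plates. Values under 10 count as active.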 Unmarked numbers belong to inactive results. The source made the active and inactive calls.
These compounds were tested on MDA-MB-468 breast (assay: NCI-60 one-dose screen, 48 h (100 = growth as untreated, 0 = no growth, -100 = all killed)). Conditions: 10 µM unless noted.
In the case of `COc1ccc(-c2ccc(-c3ccc(C(=N)N)cc3)s2)cc1Cl`, the growth is reported as -65% (active).
Compound `O=S(=O)(NCCNc1nccc(-c2c(-c3cccc(F)c3)nc3occn23)n1)c1ccc(C(F)(F)F)cc1` has a growth of 74.7%.
In the case of `CCOC(=O)C1=C(C)NC(C)=C(C(=O)OC(C)C)C1c1cccc(C#N)c1` (stereo not given), the growth is reported as 79.4%.
Compound `COC(=O)[C@]12CC[C@@H](C(/C=C/c3cccnc3)=N/O)[C@@H]1[C@H]1CC[C@@H]3[C@@]4(C)CC(=C/c5cccnc5)/C(=N/O)C(C)(C)[C@@H]4CC[C@@]3(C)[C@]1(C)CC2` has a growth of 13.1%.
With `COc1ccc(S(=O)(=O)N2CC3(COC3)C2)cc1NC(=O)c1[nH]c(C)c2c1CCCCC2=O` the growth was 22.2%.
